Most compounds without a hit are left out; they make up all but 3.5% or so of the library.
Mtb hypoxia inh: reduces hypoxia-regulated biosensor signal in M. tuberculosis. M. tuberculosis hypoxia-regulated fluorescent reporter, fluorescence. fluorescence inhibition, % (no concentration beside the values). AID 1159583. 300,000 tested, 0.1% active; in the data active = fluorescence inhibition mostly above about 23%, no sharp cut-off; inactive = mostly below about 17%
FBA Mtb inh: Mtb fructose-bisphosphate aldolase inhibition; purified M. tuberculosis FBA, fluorescence read-out; P9WQA3; 360,000 tested, 2.3% active; inhibition, % at 1 µM; in the data active = inhibition above about 27%;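 note: 0% = vehicle and 100% = reference inhibitor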
Rv3671c inh: inhibitors of M. tuberculosis serine protease Rv3671c; P9WHR9; inhibition, % at 5.96 µM; 320,000 tested, 0.048% active; AID 2606; in the data active = inhibition above about 38%;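 note: extracellular domain of Rv3671c used as enzyme; 0% = enzyme with DMSO and 100% = no enzyme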
GDH-TPI counter: counter-screen for M. tuberculosis FBA inhibitors: GDH-TPI coupled enzymes. inhibition, % at 4.8 µM. GDH-TPI coupled enzyme counterscreen, NADH absorbance. 360,000 tested, 1.2% active; in the data active = inhibition above about 30%;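 note: 0% = DMSO wells and 100% = wells lacking the enzyme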
FadD28 binding: blocks FadD28 binding to the bisubstrate probe | 360,000 tested, 0.22% active | fluorescence polarization | inhibition, % at 12.5 µM | AID 588549; in the data active = inhibition above about 8.5%, passing the limit was not always enough
UGM FP inh: blocks M. tuberculosis UGM enzyme; purified UGM, fluorescence polarization probe displacement; inhibition, % at 10 µM; 320,000 tested, 0.06% active; in the data active = inhibition above about 10%, passing the limit was not always enough
Target sequence (P9WIQ1 whole entry, looked up): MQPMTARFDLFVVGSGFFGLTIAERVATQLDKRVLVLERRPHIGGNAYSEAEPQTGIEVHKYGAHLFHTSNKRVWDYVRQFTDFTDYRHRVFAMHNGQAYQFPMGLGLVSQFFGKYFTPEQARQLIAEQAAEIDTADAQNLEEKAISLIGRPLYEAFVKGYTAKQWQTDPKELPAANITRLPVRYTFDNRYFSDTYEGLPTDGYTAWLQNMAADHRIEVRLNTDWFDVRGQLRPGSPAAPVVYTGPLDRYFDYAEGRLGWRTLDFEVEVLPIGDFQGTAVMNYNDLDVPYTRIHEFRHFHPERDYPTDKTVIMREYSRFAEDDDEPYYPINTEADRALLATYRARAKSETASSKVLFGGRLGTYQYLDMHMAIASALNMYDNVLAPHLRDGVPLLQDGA
Numbers without * were called inactive; x = not tested or not shown; + = active, no number.

SMILES	Mtb hypoxia inh	FBA Mtb inh	Rv3671c inh	GDH-TPI counter	FadD28 binding	UGM FP inh
CS(=O)(=O)C1=NN2C(=N)/C(=C\c3ccc(OC(=O)c4ccco4)cc3)C(=O)N=C2S1	10.9	5.3	2.2	16.4	-2.8	-0.5
COC(=O)Cc1[nH]n(-c2ccccc2)c(=O)c1C=Nc1ccc(C)cc1	2.7	2.6	1.3	40.0*	-0.8	-2.0
Cc1ccc(C(=O)Nc2nnc(NC(=S)Nc3ccccc3)s2)cc1	13.4	-2.1	-81.2	24.4	4.6	0.8
O=c1[nH]c(=S)c2c(n1-c1ccccc1)CCC2	13.8	-2.4	-7.3	35.3*	-0.2	-2.5
N#Cc1cc(-c2ccccc2)cn(Cc2c(Cl)cccc2Cl)c1=O	8.3	3.8	5.9	2.4	-2.9	-1.9
CC(=NN1CCN(c2ccccn2)CC1)c1ccc([N+](=O)[O-])cc1	11.9	x	x	x	x	x
OCCCCNc1cccc2ccccc12	5.0	161.2*	-2.6	9.2	-0.4	-1.0
Cc1cc(OCC(=O)N2CCC(C(=O)O)CC2)c2c(C)cc(=O)oc2c1	x	130.1*	2.3	5.6	-1.5	-0.4
CC(C)(OC1OC(CO)C(O)C(O)C1O)C1Cc2cc3ccc(=O)oc3cc2O1 (configuration not stated)	7.5	x	x	x	x	x
COc1cccc(N2C(=O)NC(=O)/C(=C/c3ccc([N+](=O)[O-])s3)C2=O)c1	x	-1.6	-31.9	6.9	18.3*	4.6
NC(=NOC(=O)C1CCCCC1)c1cccc([N+](=O)[O-])c1	-2.0	x	x	x	x	x
CC=CC=CC(=O)N1CC2(CC(c3cccc(NC(=O)CCCCC)c3)=NO2)CC1C(N)=O (configuration not stated)	9.3	x	x	x	x	x
Cc1cc(C(=O)OCC(=O)Nc2c(Cl)cccc2Cl)c(C)o1	6.4	-0.6	1.9	9.7	1.0	10.1*
CC1(C)OC(=O)C(=CNc2ccccc2)C(=O)O1	-0.5	-4.5	-4.4	16.9	-3.4	1.3
CN(C)c1ccc(C=NNC(=O)CC#N)cc1	1.1	x	x	x	x	x
O=C(/C=C/c1cccs1)Nc1cccnc1	-4.9	-3.2	-9.7	32.3*	-1.5	4.0
CCN1C(=O)C(=CN2CCN(c3ccccc3)CC2)SC1=S	5.9	x	x	x	x	x
CCN1C(=O)C2C(c3ccc(-c4cccc(Cl)c4)c(OC)c3)N[C@@](C)(C(=O)OC)C2C1=O (some centres not stated)	0.8	x	x	x	x	x
CC1C=C(C(=O)N2CCN(Cc3ccc4c(c3)OCO4)CC2)OC(OCc2ccc(CO)cc2)C1 (configuration not stated)	21.3	x	x	x	x	x
O=C(Nc1ccc(F)cc1)Nc1nnc(-c2ccncc2)s1	11.5	1.3	10.2	35.0*	0.1	2.3
Cc1ccc(S(=O)(=O)N=CN(C)C)cc1	2.5	x	x	x	x	x
Cn1c(=O)c2cc(NC(=S)NC3CCCCC3)ccc2n1Cc1ccc(Cl)cc1	x	23.7	x	2.7	17.3*	x
CCOc1ccc(/C=C2\CCCc3c2nc2ccccc2c3C(=O)O)cc1OC	x	-7.5	3.0	10.7	3.8	70.3*
COc1cccc2c1C(=O)c1c(O)c3c(c(O)c1C2=O)CC(O)(C(C)=O)CC3OC1CC(O)C(O)C(C)O1 (configuration not stated)	x	-7.1	x	10.3	65.9*	x
Cc1nn(-c2ccccc2)c(Cl)c1C(=O)NCC1CCCO1 (configuration not stated)	0.6	-0.9	-6.8	2.7	-1.4	14.0*
SMILES	Mtb hypoxia inh	FBA Mtb inh	Rv3671c inh	GDH-TPI counter	FadD28 binding	UGM FP inh
C=CCn1c(SCC(=O)Nc2ccc(N3CCOCC3)cc2)nnc1-c1ccco1	5.3	-3.5	-5.0	-5.0	x	-1.0
CC(Cn1cnc([N+](=O)[O-])n1)=NNC(=O)c1cccnc1	6.4	x	x	x	x	x
CNC(=S)NN=C(C)c1ccc(OC)cc1O	x	3.7	x	39.0*	0.6	x
COc1cc(N/C=C(\C(C)=O)c2ccccc2)cc(OC)c1	x	-3.0	-1.4	43.7*	-1.8	-3.2
N=c1c(C(=O)NCc2ccc(F)cc2)cc2c(=O)n3ccccc3nc2n1Cc1ccco1	x	38.0*	9.5	6.7	-8.8	-0.2
O=C1NC(=O)N(c2ccccc2)C(=O)/C1=C\c1ccc2c3c(cccc13)CC2	x	x	-16.2	x	x	-1.5
CCC(C)C(C(=O)N1CCNCC1)n1cc(C(N)CC(C)C)nn1 (configuration not stated)	-2.3	x	x	x	x	x
S=c1[nH]nc(-c2cccs2)n1N=Cc1c(Cl)cccc1Cl	7.1	x	x	x	x	x
N/C(=N\[N+](=O)[O-])N/N=C/c1ccc(O)cc1	x	0.3	-0.8	36.9*	-1.3	0.6
CC(CC(=O)Nc1ccc2c(c1)c(=O)n(C)n2Cc1ccc(Cl)cc1)C(F)(F)F (configuration not stated)	x	143.0*	x	11.1	0.2	x
Cc1sc(-n2c(C)cc(C=Nn3cnnc3)c2C)c(C#N)c1C	0.2	x	x	x	x	x
N#CCC(=O)NN=Cc1cn(Cc2ccc3ccccc3c2)c2ccccc12	1.3	x	x	x	x	x
Cc1cccc(N/C=C/C(=C(C#N)C#N)N(C)C)c1	4.5	4.0	7.2	9.2	11.0*	0.1
NC(=O)N=Nc1c(O)[nH]c2ccc([N+](=O)[O-])cc12	-8.5	-3.1	-3.6	31.1*	0.5	4.2
CC(C)Oc1ccc(CNC(=O)c2ccc3c(c2)N(C)CCS3)cc1	6.9	140.4*	5.5	3.9	1.9	-0.9
CC(=NNC(=O)CNC(=O)C(c1ccccc1)c1ccccc1)c1ccc(C)cc1	7.2	x	x	x	x	x
CCc1c(C(=O)NN=Cc2ccc(OCc3ccc(F)cc3)c(OC)c2)nnn1-c1nonc1N	-0.3	x	x	x	x	x
COc1ccc(C(=O)COC(=O)CCC(=O)Nc2ccc(C(C)=O)cc2)cc1	-2.3	+	-8.6	7.1	-1.4	-2.5
COc1ccccc1-c1cc2nc(C)cc(C)n2n1	8.6	8.5	7.5	9.6	-3.8	0.3
CN1CCSc2ccc(C(=O)NCc3ccccc3F)cc21	4.9	137.3*	3.4	4.3	-1.6	-4.0
CCOP(=O)(c1ccccc1)c1nc(-c2ccccc2C)oc1NCc1ccccc1 (configuration not stated)	14.2	-3.2	5.9	5.4	-1.2	3.2
COc1cccc(NC(=O)CN(C)C(=O)c2cc3c(s2)CCCCC3)c1	3.1	-1.3	-3.6	-3.2	12.6*	0.9
COc1cc(C2CC(c3ccccc3)=NN2c2ccccc2)ccc1OCC(=O)O (configuration not stated)	3.2	+	-0.5	11.7	0.3	2.7
O=C1C=C(c2cc3ccccc3s2)CCC1	20.2	7.6	-3.2	34.5*	-0.6	3.0
CCn1c(CSc2nnc(-c3ccncc3)n2CCOC)nc2cc(C(=O)O)ccc21	-0.7	-3.6	14.3	2.5	3.1	-0.9
CCOC(=O)c1c(NC(=O)C=CC(=O)O)sc(C)c1-c1ccccc1	-1.1	x	x	x	x	x
Cc1ccc(C(=O)ON=C(N)c2nonc2N)cc1	8.1	x	x	x	x	x
Cc1ccc(SCCC(=O)NN=Cc2ccccc2O)cc1	8.1	x	x	x	x	x

Screens deposited in PubChem BioAssay by several laboratories.
